Measured values reported in PubChem BioAssay AID2284369 (EPA ToxCast).
Results filed as inconclusive are left out. Activity calls are given as the source filed them. Rule for the calls: active = hit-call score of the fitted dose curve at least 0.9, where 1 is the maximum; inconclusive = response in the unintended direction; inactive = score below 0.9.

Test system: frog Estrogen Receptor (ER1), gene 398734
Assay: ATG_frER1_EcoTox2: Attagene TRANS-FACTORIAL EcoTox-2 HepG2 Assay for frog Estrogen Receptor (ER1)
Protocol: ATG_EcoTox2 is a cell-based, multiplexed assay created by modifying the existing Attagene TRANS-FACTORIAL system to include a panel of nuclear receptors from some or all the following species: human (Homo sapiens), african clawed frog (Xenopus laevis), rainbow trout (Oncorhynchus mykiss), japanese medaka (Oryzias latipes), and zebrafish (Danio rerio). The ECOTOX2-FACTORIAL format uses HepG2, a human liver cell line, with measurements taken at 24 hours after chemical dosing in a 24-well plate. ATG_frER1_EcoTox2 is one of 29 assay components calculated in the ATG_EcoTox2 assay. It is designed to make measurements of mRNA induction, a form of inducible reporter, as detected with fluorescence intensity signals by Reverse transcription polymerase chain reaction (RT-PCR) and Capillary electrophoresis technology.The assay endpoint ATG_frER1_EcoTox2 was analyzed in the positive analysis fitting direction relative to DMSO as the negative control and baseline of activity. Using a type of inducible reporter, measures of mRNA for gain-of-signal activity can be used to understand the reporter gene at the transcription factor-level as they relate to the gene ER. Furthermore, this assay endpoint can be referred to as a primary readout, because this assay has produced multiple assay endpoints where this one serves a reporter gene function. To generalize the intended target to other relatable targets, this assay endpoint is annotated to the nuclear receptor intended target family, where the subfamily is steroidal.
Human liver HepG2 cells are transiently transfected with multiple reporter transcription units (MRTUs) in 6-well plates using FuGene 6 reagent (Roche; 3 ml FuGene/1 mg DNA). The MRTU constructs are regulated by a cis-regulating element (promoter). Each RTU expresses a GAL4-UAS that regulates the transcription of a nearby target reporter gene sequence. A major difference between the CIS and TRANS system is that in CIS activities of endogenous TFs are measured, whereas the TRANS assay evaluates changes in activities of exogenous, chimeric NR-Gal4 proteins. […] At the end of 24 hour incubation, total RNA was isolated using TriZol reagent (Invitrogen). The isolated RNA is then reverse-transcribed using oligo(dT) primer and Mo-MLV reverse transcriptase (Invitrogen) with DNAse I (Ambion) treatment for 30 min. The one-tenth of the produced cDNA was amplified by PCR using Taq DNA polymerase (Invitrogen) and two reporter sequence-specific primers. The PCR products were fluorescently labeled by primer extension with 6-arboxyfluorescein (6-FAM) 5'-labeled reporter sequence-specific primer (2 min at 95 C, 20 s at 68 C and 10 min at 72 C) and these products were digested with 5U of HpaI (New England Biolabs) for 2h at 37 C. The fragments were purified using Qiaquick PCR columns (Qiagen), analyzed on an ABI 3130xL genetic analyzer (Applied Biosystems) with peak positions identified by using a set of X-rhodamine (ROX)-labeled MapMarker1000 molecular weight standards (BioVentures). The raw capillary electrophoresis data was processed using Attagraph software (Attagene).

Structure (SMILES)	outcome	AC50
CN(CCOc1ccc(CC2SC(=O)NC2=O)cc1)c1ccccn1 (stereo not given)	inactive	–
Cc1cccc(Nc2cc(Cl)nc(SCC(=O)O)n2)c1C	inactive	–
Cc1ccc(C)c(OCCCC(C)(C)C(=O)O)c1	inactive	–
CC(c1cc2ccccc2s1)N(O)C(N)=O (stereo not given)	inactive	–
CC(C)(Oc1ccc(CCNC(=O)c2ccc(Cl)cc2)cc1)C(=O)O	inactive	–
C=C(c1ccc(C(=O)O)cc1)c1cc2c(cc1C)C(C)(C)CCC2(C)C	inactive	–
C[C@]12C=CC(=O)C=C1CC[C@@H]1[C@@H]2C(=O)C[C@@]2(C)[C@H]1CC[C@]2(O)C(=O)CO	–	50 µM (active)
Cc1c(C)c2c(c(C)c1O)CCC(C)(COc1ccc(CC3SC(=O)NC3=O)cc1)O2 (stereo not given)	inactive	–
CC(C)OC(=O)C(C)(C)Oc1ccc(C(=O)c2ccc(Cl)cc2)cc1	inactive	–
C[C@@H]1C[C@H]2[C@@H]3CCC4=CC(=O)C=C[C@]4(C)[C@@]3(F)[C@@H](O)C[C@]2(C)[C@@]1(O)C(=O)COP(=O)(O)O	inactive	–
